Reference: PMC7862700, “An all-to-all approach to the identification of sequence-specific readers for epigenetic DNA modifications on cytosine”

What was measured:
Assay in all cases: DAPPL (digital affinity profiling via proximity ligation, sequencing); 10 mM Tris-HCl pH 7.5, 50 mM NaCl, 1 mM DTT, 4% glycerol, room temperature, 30 min; GST-TFs on glutathione beads, 16-mer random dsDNA library, 0.1% formaldehyde crosslink after washing; high values mean tight binding
Conditions in all cases: protein: recombinant; tags: N-terminal GST; dsDNA, one strand shown
[1] = biological target: T1, FLI1 (Homo sapiens, UniProt Q01543 1-452)
T1 sequence: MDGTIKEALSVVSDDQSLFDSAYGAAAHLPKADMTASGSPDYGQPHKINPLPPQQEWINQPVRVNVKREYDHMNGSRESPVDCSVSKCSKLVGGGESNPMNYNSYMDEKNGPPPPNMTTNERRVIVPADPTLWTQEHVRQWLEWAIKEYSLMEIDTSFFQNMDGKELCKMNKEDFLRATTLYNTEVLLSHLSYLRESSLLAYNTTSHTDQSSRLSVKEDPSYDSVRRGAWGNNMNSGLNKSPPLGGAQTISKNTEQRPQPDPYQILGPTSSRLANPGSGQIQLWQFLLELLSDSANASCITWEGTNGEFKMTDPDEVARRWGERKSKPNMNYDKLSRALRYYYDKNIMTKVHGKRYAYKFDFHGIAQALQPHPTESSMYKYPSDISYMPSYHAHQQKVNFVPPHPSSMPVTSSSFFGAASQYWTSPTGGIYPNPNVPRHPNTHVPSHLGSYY
Summary of the method: (§1)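 Pools were built from human transcription factors expressed in yeast as GST fusions, captured on glutathione beads and DNA-barcoded, along with a tag-only sample. Incubation with 200 nmole of a 16-mer random double-stranded DNA library lasted 30 min at room temperature in Tris/NaCl/DTT/glycerol buffer, and was followed by washing, 0.1% formaldehyde crosslinking, proximity ligation, PCR amplification and Illumina NextSeq500 sequencing. Binding signal is the quotient of each hexamer's read frequency for a factor and its frequency for the tag-only sample.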

[2] = biological target: T2, ELK1 (Homo sapiens, UniProt P19419 1-428)
T2 sequence: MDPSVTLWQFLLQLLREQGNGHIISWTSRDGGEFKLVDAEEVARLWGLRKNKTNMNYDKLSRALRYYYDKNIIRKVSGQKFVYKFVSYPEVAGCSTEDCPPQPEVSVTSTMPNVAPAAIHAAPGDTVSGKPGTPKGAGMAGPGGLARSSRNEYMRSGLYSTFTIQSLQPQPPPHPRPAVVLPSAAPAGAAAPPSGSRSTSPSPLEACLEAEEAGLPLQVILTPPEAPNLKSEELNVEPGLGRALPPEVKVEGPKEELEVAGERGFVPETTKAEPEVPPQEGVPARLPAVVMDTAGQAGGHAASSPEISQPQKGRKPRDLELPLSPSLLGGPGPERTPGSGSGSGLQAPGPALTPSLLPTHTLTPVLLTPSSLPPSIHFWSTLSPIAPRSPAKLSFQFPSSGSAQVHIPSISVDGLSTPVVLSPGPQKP
Summary of the method: as §1

[3] = biological target: T3, GABPA (Homo sapiens, UniProt Q06546 1-454)
T3 sequence: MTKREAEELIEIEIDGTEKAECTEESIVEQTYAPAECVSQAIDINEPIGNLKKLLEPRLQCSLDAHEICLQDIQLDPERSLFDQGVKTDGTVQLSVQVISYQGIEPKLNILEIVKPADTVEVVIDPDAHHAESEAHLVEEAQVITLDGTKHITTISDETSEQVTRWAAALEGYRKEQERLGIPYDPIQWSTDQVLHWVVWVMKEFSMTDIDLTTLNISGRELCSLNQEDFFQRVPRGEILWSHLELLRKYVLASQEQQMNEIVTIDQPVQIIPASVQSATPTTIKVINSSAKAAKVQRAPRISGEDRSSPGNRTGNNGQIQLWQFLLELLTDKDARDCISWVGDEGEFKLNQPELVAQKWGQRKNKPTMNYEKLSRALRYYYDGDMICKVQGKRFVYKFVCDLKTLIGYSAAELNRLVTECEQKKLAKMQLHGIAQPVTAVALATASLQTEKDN
Summary of the method: as §1

[4] = biological target: T4, ERG (Homo sapiens, UniProt P11308 1-479)
T4 sequence: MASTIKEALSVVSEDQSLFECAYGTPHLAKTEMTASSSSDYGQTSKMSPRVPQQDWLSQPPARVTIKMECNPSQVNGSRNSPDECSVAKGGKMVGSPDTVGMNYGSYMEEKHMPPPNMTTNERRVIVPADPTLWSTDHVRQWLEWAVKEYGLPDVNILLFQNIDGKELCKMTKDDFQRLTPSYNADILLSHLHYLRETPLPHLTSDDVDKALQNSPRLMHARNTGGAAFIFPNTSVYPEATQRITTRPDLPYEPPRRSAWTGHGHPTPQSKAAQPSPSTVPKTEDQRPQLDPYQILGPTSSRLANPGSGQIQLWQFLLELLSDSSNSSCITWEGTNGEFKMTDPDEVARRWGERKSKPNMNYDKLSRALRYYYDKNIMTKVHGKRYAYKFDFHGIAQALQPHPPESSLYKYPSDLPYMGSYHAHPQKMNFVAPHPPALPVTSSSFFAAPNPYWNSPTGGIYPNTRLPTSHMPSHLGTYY
Summary of the method: as §1

[5] = biological target: ELF1 (Homo sapiens, UniProt P32519 1-619)
ELF1, sequence (P32519 whole entry): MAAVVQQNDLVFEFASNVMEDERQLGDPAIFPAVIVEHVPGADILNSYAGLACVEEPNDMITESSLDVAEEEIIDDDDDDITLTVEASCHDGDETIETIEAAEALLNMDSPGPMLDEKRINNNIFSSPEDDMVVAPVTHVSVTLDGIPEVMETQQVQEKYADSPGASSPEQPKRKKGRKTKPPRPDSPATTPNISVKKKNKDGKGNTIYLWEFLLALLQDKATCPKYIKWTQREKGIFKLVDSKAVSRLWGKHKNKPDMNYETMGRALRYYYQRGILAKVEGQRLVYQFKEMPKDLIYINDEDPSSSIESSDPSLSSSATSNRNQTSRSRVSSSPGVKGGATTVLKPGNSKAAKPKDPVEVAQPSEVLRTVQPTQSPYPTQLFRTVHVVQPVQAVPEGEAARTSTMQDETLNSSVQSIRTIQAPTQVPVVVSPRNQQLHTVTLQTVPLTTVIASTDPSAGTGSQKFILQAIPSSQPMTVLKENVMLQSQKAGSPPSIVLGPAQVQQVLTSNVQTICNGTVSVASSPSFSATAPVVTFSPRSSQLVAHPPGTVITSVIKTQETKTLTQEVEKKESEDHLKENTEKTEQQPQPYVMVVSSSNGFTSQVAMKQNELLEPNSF
Summary of the method: as §1

[6] = biological target: T5, EHF (Homo sapiens, UniProt Q9NZC4 1-300)
T5 sequence: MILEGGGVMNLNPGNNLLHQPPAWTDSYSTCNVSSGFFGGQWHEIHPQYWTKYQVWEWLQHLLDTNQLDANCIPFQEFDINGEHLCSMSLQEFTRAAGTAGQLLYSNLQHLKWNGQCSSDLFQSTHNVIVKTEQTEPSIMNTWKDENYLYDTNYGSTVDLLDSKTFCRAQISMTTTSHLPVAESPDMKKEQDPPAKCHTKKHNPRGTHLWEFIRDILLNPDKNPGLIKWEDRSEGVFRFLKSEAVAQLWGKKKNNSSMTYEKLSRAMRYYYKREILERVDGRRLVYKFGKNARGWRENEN
Summary of the method: as §1

[7] = biological target: SPI1 (Homo sapiens, UniProt P17947 1-270)
Summary of the method: as §1

[8] = biological target: SPIB (Homo sapiens, UniProt Q01892 1-262)
SPIB, sequence (Q01892 whole entry): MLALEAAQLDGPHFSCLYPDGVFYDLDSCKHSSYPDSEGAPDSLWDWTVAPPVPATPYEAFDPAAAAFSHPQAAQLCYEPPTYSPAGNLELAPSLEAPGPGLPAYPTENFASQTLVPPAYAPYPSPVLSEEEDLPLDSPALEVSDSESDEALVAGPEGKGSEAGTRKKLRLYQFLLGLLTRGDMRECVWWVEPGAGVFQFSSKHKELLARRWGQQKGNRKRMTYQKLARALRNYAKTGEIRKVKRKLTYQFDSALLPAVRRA
Summary of the method: as §1

[9] = biological target: T6, ELK3 (Homo sapiens, UniProt P41970 1-407)
T6 sequence: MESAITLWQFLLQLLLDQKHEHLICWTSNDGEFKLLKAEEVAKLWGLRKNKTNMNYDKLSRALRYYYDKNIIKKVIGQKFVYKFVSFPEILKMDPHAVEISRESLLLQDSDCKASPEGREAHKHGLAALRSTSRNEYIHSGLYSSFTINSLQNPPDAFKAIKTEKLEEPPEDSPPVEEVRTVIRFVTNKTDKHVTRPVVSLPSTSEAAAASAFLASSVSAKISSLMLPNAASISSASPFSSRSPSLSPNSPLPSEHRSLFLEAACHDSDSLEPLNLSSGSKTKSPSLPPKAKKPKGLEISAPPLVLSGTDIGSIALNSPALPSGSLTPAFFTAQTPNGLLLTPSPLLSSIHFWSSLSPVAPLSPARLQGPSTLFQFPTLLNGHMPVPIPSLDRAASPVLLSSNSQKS
Summary of the method: as §1

Sequence | binding signal [1] | binding signal [2] | binding signal [3] | binding signal [4] | binding signal [5] | binding signal [6] | binding signal [7] | binding signal [8] | binding signal [9]
CTTATC | 1.18 fold enrichment (6-mer frequency, TF over GST control) | 1.15 fold enrichment (6-mer frequency, TF over GST control) | 1.16 fold enrichment (6-mer frequency, TF over GST control) | 1.1 fold enrichment (6-mer frequency, TF over GST control) | 1.21 fold enrichment (6-mer frequency, TF over GST control) | 1.08 fold enrichment (6-mer frequency, TF over GST control) | 1.2 fold enrichment (6-mer frequency, TF over GST control) | 1.21 fold enrichment (6-mer frequency, TF over GST control) | 1.09 fold enrichment (6-mer frequency, TF over GST control)
CCGTCT | 1.41 fold enrichment (6-mer frequency, TF over GST control) | 1.32 fold enrichment (6-mer frequency, TF over GST control) | 1.43 fold enrichment (6-mer frequency, TF over GST control) | 1.28 fold enrichment (6-mer frequency, TF over GST control) | 1.46 fold enrichment (6-mer frequency, TF over GST control) | 1.34 fold enrichment (6-mer frequency, TF over GST control) | 1.43 fold enrichment (6-mer frequency, TF over GST control) | 1.45 fold enrichment (6-mer frequency, TF over GST control) | 1.36 fold enrichment (6-mer frequency, TF over GST control)
TTACAT | 1.3 fold enrichment (6-mer frequency, TF over GST control) | 1.27 fold enrichment (6-mer frequency, TF over GST control) | 1.38 fold enrichment (6-mer frequency, TF over GST control) | 1.31 fold enrichment (6-mer frequency, TF over GST control) | 1.31 fold enrichment (6-mer frequency, TF over GST control) | 1.43 fold enrichment (6-mer frequency, TF over GST control) | 1.3 fold enrichment (6-mer frequency, TF over GST control) | 1.3 fold enrichment (6-mer frequency, TF over GST control) | 1.36 fold enrichment (6-mer frequency, TF over GST control)
CCCGAT | 1.29 fold enrichment (6-mer frequency, TF over GST control) | 1.17 fold enrichment (6-mer frequency, TF over GST control) | 1.1 fold enrichment (6-mer frequency, TF over GST control) | 1.14 fold enrichment (6-mer frequency, TF over GST control) | 1.16 fold enrichment (6-mer frequency, TF over GST control) | 1.22 fold enrichment (6-mer frequency, TF over GST control) | 1.16 fold enrichment (6-mer frequency, TF over GST control) | 1.26 fold enrichment (6-mer frequency, TF over GST control) | 1.06 fold enrichment (6-mer frequency, TF over GST control)
GCTTCT | 1.41 fold enrichment (6-mer frequency, TF over GST control) | 1.49 fold enrichment (6-mer frequency, TF over GST control) | 1.53 fold enrichment (6-mer frequency, TF over GST control) | 1.44 fold enrichment (6-mer frequency, TF over GST control) | 1.59 fold enrichment (6-mer frequency, TF over GST control) | 1.52 fold enrichment (6-mer frequency, TF over GST control) | 1.43 fold enrichment (6-mer frequency, TF over GST control) | 1.51 fold enrichment (6-mer frequency, TF over GST control) | 1.61 fold enrichment (6-mer frequency, TF over GST control)
CCGTTT | 1.47 fold enrichment (6-mer frequency, TF over GST control) | 1.36 fold enrichment (6-mer frequency, TF over GST control) | 1.33 fold enrichment (6-mer frequency, TF over GST control) | 1.57 fold enrichment (6-mer frequency, TF over GST control) | 1.29 fold enrichment (6-mer frequency, TF over GST control) | 1.33 fold enrichment (6-mer frequency, TF over GST control) | 1.56 fold enrichment (6-mer frequency, TF over GST control) | 1.39 fold enrichment (6-mer frequency, TF over GST control) | 1.35 fold enrichment (6-mer frequency, TF over GST control)
CCTATC | 1.27 fold enrichment (6-mer frequency, TF over GST control) | 1.27 fold enrichment (6-mer frequency, TF over GST control) | 1.13 fold enrichment (6-mer frequency, TF over GST control) | 1.15 fold enrichment (6-mer frequency, TF over GST control) | 1.15 fold enrichment (6-mer frequency, TF over GST control) | 1.18 fold enrichment (6-mer frequency, TF over GST control) | 1.14 fold enrichment (6-mer frequency, TF over GST control) | 1.31 fold enrichment (6-mer frequency, TF over GST control) | 1.45 fold enrichment (6-mer frequency, TF over GST control)
